Compounds with a hit are over-represented: about 12% of the library has one in this group of screens.
Sfp PPTase inh: qHTS Assay for Inhibitors of Bacillus subtilis Sfp phosphopantetheinyl transferase (PPTase); 4'-phosphopantetheinyl transferase ffp (Bacillus subtilis), Q9F4F7; Biochemical Sfp PPTase activity, qHTS; Potency, µM, inactives show largest response in the series, negative = inhibition, hits mostly inhibitors; actives 3.5% (n = 310,000);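 further: the enzyme is Sfp with the accession as filed and its product quenches rhodamine fluorescence; 0% = enzyme reaction without inhibitor and -100% = no enzyme wells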
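Sfp 15 nM + cpd, 15 min RT; start w/ rhodamine-CoA 5 uM, BHQ-2-YbbR 12.5 uM (final); 50 mM Hepes pH 7.6, 10 mM MgCl2, 0.01% NP-40, 0.01% BSA; read 525/598 nm at 0 and 30 min.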
JMJD2A Tudor inh: qHTS Assay for Inhibitors of JMJD2A-Tudor Domain; actives 4.4% (n = 390,000); Potency, µM (titrated, usually from 114 µM), without a hit: top-dose activity change, negative = inhibition, hits mostly inhibitors; AlphaScreen JMJD2A-Tudor / H3K4me3 peptide binding; AID 504339, 2011; Lysine-specific demethylase 4A (Homo sapiens), O75164; further: on the % scale 0 is the no-effect control and ±100 the full control effect; nearly all actives have a fitted effect of over 50% in size
L3MBTL1 inh: qHTS Assay for the Inhibitors of L3MBTL1. AID 485360, 2010. AlphaScreen L3MBTL1–H3K9me1 peptide binding. actives 0.66% (n = 230,000). Potency, µM (top dose mostly 57.1 µM), without a hit: at the top dose activity, negative = inhibition, hits mostly inhibitors; further: on the % scale 0 is the no-effect control and ±100 the full control effect; nearly all actives have a fitted effect of over 60% in size
Target sequence (Q9Y468 whole entry, looked up): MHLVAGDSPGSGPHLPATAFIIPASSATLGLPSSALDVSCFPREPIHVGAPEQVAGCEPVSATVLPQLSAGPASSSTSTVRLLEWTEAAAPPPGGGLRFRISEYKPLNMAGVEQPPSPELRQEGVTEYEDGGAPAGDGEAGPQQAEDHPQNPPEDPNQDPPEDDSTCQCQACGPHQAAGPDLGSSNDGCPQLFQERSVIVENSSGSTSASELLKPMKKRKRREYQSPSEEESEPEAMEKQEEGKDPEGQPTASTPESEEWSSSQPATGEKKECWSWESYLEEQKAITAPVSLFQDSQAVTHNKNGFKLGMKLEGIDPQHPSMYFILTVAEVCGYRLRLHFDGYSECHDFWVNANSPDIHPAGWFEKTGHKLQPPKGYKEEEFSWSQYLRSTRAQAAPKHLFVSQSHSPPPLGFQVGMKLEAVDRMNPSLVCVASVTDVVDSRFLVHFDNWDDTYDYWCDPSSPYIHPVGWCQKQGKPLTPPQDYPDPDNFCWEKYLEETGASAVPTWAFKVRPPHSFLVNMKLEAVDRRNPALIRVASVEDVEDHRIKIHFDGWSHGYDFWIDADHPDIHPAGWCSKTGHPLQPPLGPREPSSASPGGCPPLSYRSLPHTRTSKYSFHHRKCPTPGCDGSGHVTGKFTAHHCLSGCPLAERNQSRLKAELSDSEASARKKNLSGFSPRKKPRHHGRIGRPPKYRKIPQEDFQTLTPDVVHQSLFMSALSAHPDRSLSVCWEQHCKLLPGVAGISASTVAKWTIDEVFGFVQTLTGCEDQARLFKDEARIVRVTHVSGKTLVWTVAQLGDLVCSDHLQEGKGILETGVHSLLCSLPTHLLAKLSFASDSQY
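L3MBTL1 (50 nM) pre-complexed 30 min with biotinylated H3(1-15)K9me1 peptide (75 nM), then compounds added for 30 min at room temperature; AlphaScreen streptavidin donor/nickel chelate acceptor beads (10 ug/mL final) read after 30 min dark incubation.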
HP1b binding inh: HTS for Inhibitors of HP1-beta Chromodomain Interactions with Methylated Histone Tails; AlphaScreen HP1-beta / biotin-H3K9me3 peptide binding; Potency, µM (top dose mostly 114 µM), inactives show top-dose activity change, negative = inhibition, hits mostly inhibitors; actives 0.56% (n = 390,000); further: nearly all actives have a fitted effect of over 70% in size
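HP1-beta protein (50 nM final) preincubated 30 min at room temperature with biotinylated H3(1-18)K9me3 peptide (50 nM) in PBS pH 7.4, 0.01% Tween-20, then compound added for 30 min. AlphaScreen streptavidin donor/nickel chelate acceptor beads (10 ug/mL final), 30 min dark, luminescence read.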
G9a inh: qHTS Assay for Inhibitors of Histone Lysine Methyltransferase G9a; Histone-lysine N-methyltransferase EHMT2 (Homo sapiens), Q96KQ7; G9a H3K9 monomethylation, AlphaScreen, 2 h; Potency, µM (titrated, usually from 102 µM), for inactives: at the top dose activity, negative = inhibition, actives largely listed as inhibitors; actives 8.8% (n = 350,000); AID 504332, 2011; further: on the % scale 0 is the no-effect control and ±100 the full control effect; nearly all actives have a fitted effect of over 75% in size
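AlphaScreen detection with an anti-monomethyl H3K9 antibody quantified product after a 2 h room-temperature reaction containing 500 nM biotinylated H3K9 peptide, 20 µM SAM and 20 nM enzyme, which had been preincubated 15 min with compound.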
BAZ2B inh: qHTS Assay for Inhibitors of BAZ2B | Bromodomain adjacent to zinc finger domain protein 2B (Homo sapiens), Q9UIF8 | AlphaScreen BAZ2B-H3K14Ac peptide displacement | Potency, µM (series often up to 114 µM), without a hit: at the top dose activity change, negative = inhibition, hits mostly inhibitors | actives 4.4% (n = 360,000); further: on the % scale 0 is the no-effect control and ±100 the full control effect; nearly all actives have a fitted effect of over 60% in size
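Compounds, titrated to a top concentration of 110 uM, were incubated 30 min at room temperature with preformed BAZ2B/acetyl-K14 H3 peptide complex (50 nM each). Proximity signal was measured by AlphaScreen after 20 min with beads.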
An asterisk follows results filed as active; [ ] = dose if it differs, or a comment. The call rests on the fitted dose curve; in most records, active means well fitted curve in the direction sought with a large enough effect; inconclusive means small, poorly fitted or top-dose-only effect, or another doubt; inactive means no such curve, though single readings can be large; an effect the other way counts as inactive or inconclusive. Potency means the concentration at half of the fitted maximal effect.

`COc1ccc(-n2nc(C(=O)NCCc3cccc(C)c3)c3c4ccccc4n(C)c3c2=O)cc1Cl` gave JMJD2A Tudor inh -19%, HP1b binding inh 13% and G9a inh -3%[59 µM].
`COC(=O)CCNC(=O)Cc1c(C)n(C(=O)c2ccc(Cl)cc2)c2ccc(OC)cc12` gave Sfp PPTase inh 17%, JMJD2A Tudor inh -25%, HP1b binding inh 4%, G9a inh 50µM* and BAZ2B inh -20%.
For Cc1nc(N2C(=O)c3oc4ccccc4c(=O)c3C2c2ccccc2F)sc1C (configuration not stated) the results were JMJD2A Tudor inh -4%, HP1b binding inh 50%, G9a inh 15%[59 µM] and BAZ2B inh 11%[57.1 µM].
O=C(CN1C(=O)c2ccc([N+](=O)[O-])cc2C1=O)NCc1ccc(C(=O)O)cc1 was read as Sfp PPTase inh 13%, JMJD2A Tudor inh 1%, L3MBTL1 inh 2%, HP1b binding inh 52%, G9a inh inconclusive and BAZ2B inh -2%.
For CCC(Sc1nnc(C)s1)C(=O)Nc1nccs1 (configuration not stated) the results were Sfp PPTase inh 3%, JMJD2A Tudor inh -6%, L3MBTL1 inh -1%, HP1b binding inh 23%, G9a inh 1% and BAZ2B inh -5%.
CCOc1cc(CNc2ccc3[nH]c(=O)[nH]c3c2)ccc1OCC(=O)NC(C)(C)C was read as Sfp PPTase inh inconclusive, JMJD2A Tudor inh -31%, L3MBTL1 inh 0%, HP1b binding inh -11%, G9a inh 5µM* and BAZ2B inh -5%.
`O=C(CNC(=O)/C=C/c1ccco1)N=Nc1c(O)[nH]c2ccccc12` gave Sfp PPTase inh 20µM*, JMJD2A Tudor inh -4%, HP1b binding inh 39%, G9a inh 35µM* and BAZ2B inh 56µM*.
Screening O=[N+]([O-])c1ccccc1/C=C/C=N/n1c(-c2ccco2)n[nH]c1=S returned Sfp PPTase inh -5%, JMJD2A Tudor inh 22µM*, L3MBTL1 inh -17%[2.29 µM], HP1b binding inh -15%, G9a inh -131% and BAZ2B inh inconclusive.
For CN1c2ccsc2C(O)=C(C(=S)Nc2ccccc2)S1(=O)=O the results were Sfp PPTase inh 56µM*, JMJD2A Tudor inh inconclusive, HP1b binding inh -1%, G9a inh inconclusive and BAZ2B inh inconclusive.
`COc1ccc(S(=O)(=O)N2CCOCC2)cc1NC(=O)CCNC(=O)c1ccc(Br)cc1` gave JMJD2A Tudor inh -14%, L3MBTL1 inh -9%, HP1b binding inh 8%, G9a inh 16µM* and BAZ2B inh 1%.
Screening COc1ccc2ccccc2c1C1CC(=O)N2CN(C3CCCCC3)CSC2=C1C#N (configuration not stated) returned Sfp PPTase inh 13µM*, JMJD2A Tudor inh inconclusive, L3MBTL1 inh -14%, HP1b binding inh inconclusive, G9a inh 1.6µM* and BAZ2B inh inconclusive.
For CC(Sc1nc(-c2ccccc2)c(C#N)c(=O)[nH]1)C(=O)Nc1ccc(F)cc1 (configuration not stated) the results were JMJD2A Tudor inh -26%, HP1b binding inh 20%, G9a inh -22%[59 µM] and BAZ2B inh -14%.
For COC(=O)c1sccc1NS(=O)(=O)c1ccc(OC)cc1 the results were Sfp PPTase inh -1%, JMJD2A Tudor inh -15%, L3MBTL1 inh 7%, HP1b binding inh 28%, G9a inh -9%[59 µM] and BAZ2B inh 2%.
`CCCc1ccc(S(=O)(=O)N2CCN(C(C)C(=O)NCc3ccccc3)CC2)cc1` (configuration not stated) gave JMJD2A Tudor inh -24%, L3MBTL1 inh 2%, HP1b binding inh 14%, G9a inh 56µM* and BAZ2B inh 7%.
C#CCOCCOCCOCCNc1nc(N2CCN(C(=O)[C@H](CCC(=O)O)n3cc(C(N)Cc4ccc(O)cc4)nn3)CC2)nc(N2CCN(C(=O)[C@H](Cc3ccc(O)cc3)n3cc(C(N)[C@H](C)CC)nn3)CC2)n1 (some centres not stated) was read as Sfp PPTase inh -15%, G9a inh -26%[12.7 µM] and BAZ2B inh 50µM*.
COc1ccccc1Sc1ccccc1/C=N/NC(N)=O was read as Sfp PPTase inh 2%, JMJD2A Tudor inh -1%, L3MBTL1 inh -1%, HP1b binding inh 43%, G9a inh 50µM* and BAZ2B inh -2%.
`CCOC(=O)c1c(NC(=O)C(C)Sc2cccc[n+]2[O-])sc2c1CCN(Cc1ccccc1)C2` (configuration not stated) gave Sfp PPTase inh 17%, JMJD2A Tudor inh inconclusive, L3MBTL1 inh -2%, HP1b binding inh -10%, G9a inh 8.9µM* and BAZ2B inh -10%.
Screening CC(=O)Sc1nc(-c2ccccc2)[nH]c1S(=O)(=O)c1ccc(C)cc1 returned Sfp PPTase inh 2.5µM*, JMJD2A Tudor inh 13µM*, L3MBTL1 inh -1%, HP1b binding inh inconclusive, G9a inh 2.2µM* and BAZ2B inh inconclusive.
Screening Cn1c(N)c(C(=O)CSc2nn(-c3ccccc3)c(=S)s2)c(=O)n(C)c1=O returned JMJD2A Tudor inh -21%, L3MBTL1 inh -1%, HP1b binding inh 11%, G9a inh 50µM* and BAZ2B inh 0%.
Screening Cc1ccc2c(c1)C(c1ccccc1)N(C(=O)c1ccccc1F)CC(=O)N2 (configuration not stated) returned JMJD2A Tudor inh -18%, HP1b binding inh 20%, G9a inh -38%[59 µM] and BAZ2B inh -9%.
CC(C)(C)c1ccc(C(=O)NNc2cc(N3CCOCC3)nc(N3CCOCC3)n2)cc1 was read as Sfp PPTase inh -29%, JMJD2A Tudor inh -29%[57.1 µM], L3MBTL1 inh -8%, HP1b binding inh 27%, G9a inh -15%[12.7 µM] and BAZ2B inh inconclusive.
O=C(CCC(=O)c1ccccc1)NCc1ccccc1 was read as Sfp PPTase inh 13%, JMJD2A Tudor inh 4%, L3MBTL1 inh -1%, HP1b binding inh 24%, G9a inh 9% and BAZ2B inh -7%.
`Cc1cccc(C(=O)NNC(=O)c2cccc(C)c2)c1` gave Sfp PPTase inh 3%, JMJD2A Tudor inh -6%, L3MBTL1 inh 6%, HP1b binding inh 20%, G9a inh 7% and BAZ2B inh 4%.
For COc1ccc(-c2n[nH]c(=S)n2C2CCCCC2)cc1 the results were Sfp PPTase inh 14%, JMJD2A Tudor inh 7.1µM*, L3MBTL1 inh 2%, HP1b binding inh 17%, G9a inh 2.5µM* and BAZ2B inh -7%.
Screening COc1cc(/C=C2\C(=N)N3N=C(S(C)(=O)=O)SC3=NC2=O)ccc1OC(=O)c1ccco1 returned Sfp PPTase inh -1%, JMJD2A Tudor inh inconclusive, HP1b binding inh -12%[57 µM], G9a inh 45µM* and BAZ2B inh 50µM*.
Screening CN(C)c1ccc(C=Nc2ccccc2C(N)=O)cc1 returned Sfp PPTase inh 6%, JMJD2A Tudor inh -28%, L3MBTL1 inh -4%, HP1b binding inh 6% and G9a inh 18µM*.
CCC(C)NC(=O)CSc1nnc(-c2ccc(Cl)cc2)n1N (configuration not stated) was read as Sfp PPTase inh 15%, JMJD2A Tudor inh -4%, L3MBTL1 inh 15%, HP1b binding inh 51%, G9a inh inconclusive and BAZ2B inh -17%.
O=C(NCc1cccnc1)c1cnc2n(c1=O)CCS2 was read as Sfp PPTase inh 4%, JMJD2A Tudor inh -8%, L3MBTL1 inh 3%, HP1b binding inh 16%, G9a inh -11%[59 µM] and BAZ2B inh 9%.

Bioassay records (PubChem BioAssay)
